Screening results (PubChem)
Only some compounds are listed: those with a hit (about 1.7% of all), similar ones and a draw of the others.
Vif imaging = inhibitors of HIV Vif; HEK293T cells, Vif self-association by quenched fluorescence, imaging, 24 h; inhibition, % at 7.49 µM; 340,000 tested, 0.35% active; in the data active = inhibition above about 50%, passing the limit was not always enough
CFTR F508del cor = CFTR F508del correction in bronchial cells. CFBE cells, YFP halide quenching; stimulated with forskolin plus potentiator P3; % fluorescence drop versus neutral controls. 350,000 tested, 0.36% active. activity (quench increase), % at 7.58 µM;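 active = mean added fluorescence quench of at least 8% versus neutral control, with both replicates also reaching 8%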;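 note: cells transiently co-express mutant CFTR-F508del with the halide-sensitive YFP; corrector assay measuring rescue of mutant channel to the surface after 24 h compound exposure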
FGF22 binding-1 = binders of recombinant human FGF22 by thermal shift. Q9HCT0. SYPRO orange fluorescence; percent of sucrose octasulfate shift, DMSO zero. activity (Tm shift, normalised), % at 9.99 µM. 340,000 tested, 1.5% active. AID 651658;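 active = mean Tm shift, scaled 0 neutral to 100 positive control, at about 1.3% or above, every replicate too, limit read from the data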
Target sequence (Q9HCT0 whole entry, looked up): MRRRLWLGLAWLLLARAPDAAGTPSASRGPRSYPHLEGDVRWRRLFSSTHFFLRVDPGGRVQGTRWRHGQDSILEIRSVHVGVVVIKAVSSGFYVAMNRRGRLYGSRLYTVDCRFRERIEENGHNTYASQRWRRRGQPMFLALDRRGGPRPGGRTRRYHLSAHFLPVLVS
FGF22 binding-2 = binders of human FGF22 by thermal shift. shares compounds with FGF22 binding-1. recombinant FGF22 thermal shift, SYPRO orange fluorescence. thermal shift activity, °C (ΔTm) at 38 µM. 1,000 tested, 2% active;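 active = fitted rise in melting shift crosses a set limit at or below the top valid dose tested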
TSA no protein = compound-only SYPRO artifact for FGF22 binders. AID 743019. compound-only SYPRO orange thermal shift counter-screen, no protein. 1,000 tested, 2% active. shares compounds with FGF22 binding-1. AC50, µM (highest dose often 38 µM);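 active = rising signal whose fitted curve reaches the 0.54 level within the top valid dose, showing a melting point, actives reach about 13 µM in these data; inactive = the rest, including activity in the opposite direction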; note: value is where the raw curve crosses a fixed level and not half-maximal
The depositor's hits bear a star; [ ] = another dose, or the depositor's remark.

How did C[C@@H]1CN([C@@H](C)CO)C(=O)c2cc(NC(=O)NC3CCCCC3)ccc2O[C@@H](C)CCCCO[C@H]1CN(C)C(=O)Cc1ccccc1 do in these assays?
CFTR F508del cor: 0; FGF22 binding-1: 0

Results for CC(C)NC(=O)N(C)C[C@H]1OCCCC[C@H](C)Oc2ccc(NS(=O)(=O)c3ccc(F)cc3)cc2C(=O)N([C@H](C)CO)C[C@@H]1C ?
CFTR F508del cor: -1; FGF22 binding-1: 0

Results for CCCC#Cc1cnc2c(c1)C(=O)N([C@H](C)CO)C[C@@H](C)[C@H](CN(C)C(=O)NC1CCCC1)O2 ?
FGF22 binding-1: 0

How did CNC[C@@H]1Oc2c(NS(=O)(=O)c3ccc(OC)cc3)cccc2C(=O)N([C@@H](C)CO)C[C@@H]1C do in these assays?
CFTR F508del cor: -1; FGF22 binding-1: 3.6*; FGF22 binding-2: 0.14; TSA no protein: inactive

How did O=C(NCC(c1ccc(F)cc1)N1CCOCC1)c1ccccc1F (configuration not stated) do in these assays?
Vif imaging: -1; CFTR F508del cor: -3; FGF22 binding-1: 0

Results for COCC(=O)Nc1ccc2c(c1)[C@H]1C[C@@H](CC(=O)NCCN3CCCCC3)O[C@H](CO)[C@H]1O2 ?
CFTR F508del cor: -2; FGF22 binding-1: 1.3*; FGF22 binding-2: 0.065; TSA no protein: inactive

Results for O=C(Nc1ccc(S(=O)(=O)Nc2ccccn2)cc1)c1cccc([N+](=O)[O-])c1 ?
CFTR F508del cor: 2; FGF22 binding-1: 36*; FGF22 binding-2: 0.11; TSA no protein: inactive

Results for O=C(Nc1ccc(Cl)cn1)c1ccccc1F ?
Vif imaging: 11

How did O=C(Cc1cccnc1)N[C@@H]1CC[C@@H](CCn2cc(-c3ccccc3F)nn2)O[C@@H]1CO do in these assays?
CFTR F508del cor: 0; FGF22 binding-1: 1.3*; FGF22 binding-2: -0.12; TSA no protein: inactive

How did COc1ccccc1NS(=O)(=O)c1cccc(NC(=O)c2cc3ccccc3oc2=O)c1 do in these assays?
Vif imaging: -4; CFTR F508del cor: 0; FGF22 binding-1: 1.8*; FGF22 binding-2: -0.009; TSA no protein: inactive

Results for COc1ccc(NC(=O)Nc2ccc3c(c2)C(=O)N([C@H](C)CO)C[C@@H](C)[C@H](CN(C)C)OCCCC[C@@H](C)O3)cc1 ?
CFTR F508del cor: 0; FGF22 binding-1: 0

Results for CC(=O)N(C)C[C@H]1Oc2cc(C3=CCCCC3)ccc2S(=O)(=O)N([C@@H](C)CO)C[C@@H]1C ?
CFTR F508del cor: -3

Results for C[C@@H]1CN([C@@H](C)CO)C(=O)c2cc(NC(=O)CCN3CCOCC3)ccc2O[C@H]1CN(C)C(=O)Nc1ccccc1 ?
CFTR F508del cor: -2; FGF22 binding-1: 0

How did CCOC(=O)c1c2ccc(OCC(=O)N/N=C/c3ccc(C)cc3)cc2n2ccccc12 do in these assays?
Vif imaging: 2

Results for Clc1ccc(CSc2nnc(-c3ccc4c(c3)OCO4)o2)cc1 ?
Vif imaging: 9

Results for O=C(CNS(=O)(=O)c1ccccc1F)OCC(=O)c1c[nH]c2ccccc12 ?
Vif imaging: -12; CFTR F508del cor: -2; FGF22 binding-1: 0

Results for COc1ccc(-c2ccc3c(c2)C2CC3CCN2C(=O)C(C)(C)C)cc1 (configuration not stated) ?
CFTR F508del cor: 0; FGF22 binding-1: 0

Results for O=C(NCCCN1CCOCC1)[C@H]1[C@H](CO)[C@H]2Cn3c(cccc3=O)[C@@H]1N2C(=O)C1CCCC1 ?
CFTR F508del cor: -1

Results for CC(C)CC#Cc1ccc([C@H]2[C@@H](CO)N3C(=O)CN(C(=O)Nc4cc(F)ccc4F)C[C@H]23)cc1 ?
CFTR F508del cor: 0; FGF22 binding-1: 0

Results for C[C@H](CO)N1C[C@H](C)[C@H](CN(C)S(=O)(=O)c2ccccc2)OCCCC[C@H](C)Oc2ccc(NS(=O)(=O)c3ccc(F)cc3)cc2C1=O ?
CFTR F508del cor: 1; FGF22 binding-1: -1

How did Cc1ccccc1-c1ccc([C@H]2[C@@H](CO)N3CCCCN(Cc4cccnc4)C[C@H]23)cc1 do in these assays?
CFTR F508del cor: -5; FGF22 binding-1: 1.3*; FGF22 binding-2: -0.039[42 µM]; TSA no protein: inactive

What do the screens show for `CCN(CC)CCNc1ccc(CO)c2sc3ccccc3c(=O)c12`?
Vif imaging: 6; CFTR F508del cor: 5; FGF22 binding-1: 0

How did Cc1noc(NS(=O)(=O)c2ccc(NC(=O)c3cccc(S(=O)(=O)N(C)c4ccccc4)c3)cc2)c1C do in these assays?
Vif imaging: 11; CFTR F508del cor: -1; FGF22 binding-1: 1.6*; FGF22 binding-2: -0.17; TSA no protein: inactive

Results for CCc1ccc(NC(=O)c2ccc(-n3cncn3)c([N+](=O)[O-])c2)cc1 ?
Vif imaging: -3; CFTR F508del cor: -5; FGF22 binding-1: 2.3*; FGF22 binding-2: 0.1; TSA no protein: inactive

How did COc1ccc(CNC(=O)C[C@@H]2C[C@@H]3c4cc(NC(=O)CN(C)C)ccc4O[C@@H]3[C@@H](CO)O2)cc1 do in these assays?
CFTR F508del cor: -6; FGF22 binding-1: 1

What do the screens show for `C[C@H]1CN([C@@H](C)CO)C(=O)Cc2cc(NC(=O)Nc3ccc(C(F)(F)F)cc3)ccc2O[C@@H]1CN(C)Cc1ccc(-c2ccccc2)cc1`?
CFTR F508del cor: 2; FGF22 binding-1: 0

Results for COc1ccc(S(=O)(=O)Nc2ccc3c(c2)C(=O)N([C@@H](C)CO)C[C@@H](C)[C@@H](CN(C)Cc2ccc(C(F)(F)F)cc2)O3)cc1 ?
CFTR F508del cor: 7; FGF22 binding-1: 0

How did C[C@H]1CN([C@@H](C)CO)C(=O)c2c(c3ccccc3n2C)-c2ccccc2CO[C@@H]1CN(C)Cc1ccc(C(F)(F)F)cc1 do in these assays?
CFTR F508del cor: 4

Results for COc1ccccc1-c1cnc2c(c1)C(=O)N([C@H](C)CO)C[C@@H](C)[C@H](CN(C)Cc1cccnc1)O2 ?
CFTR F508del cor: 3; FGF22 binding-1: 0

Results for CN(Cc1cn(C)nc1-c1ccc(Oc2ccccc2)cc1)Cc1cnc2ccccn12 ?
Vif imaging: -19; CFTR F508del cor: 2; FGF22 binding-1: 0

What do the screens show for `C[C@H](CO)N1C[C@H](C)[C@H](CN(C)C(=O)Nc2ccc(C(F)(F)F)cc2)Oc2cc(-c3ccncc3)ccc2S1(=O)=O`?
CFTR F508del cor: 1; FGF22 binding-1: 1.4*; FGF22 binding-2: -0.2[42 µM]; TSA no protein: inactive

How did CCOC(=O)C1(C)CCCN(C(=O)c2cccc(C#N)c2)C1 (configuration not stated) do in these assays?
Vif imaging: -6; CFTR F508del cor: 0; FGF22 binding-1: 2.0*; FGF22 binding-2: -0.038; TSA no protein: inactive

How did C[C@@H]1CCCCO[C@@H](CN(C)C(=O)c2ccccc2)[C@@H](C)CN([C@@H](C)CO)C(=O)c2cc(NC(=O)Nc3ccc(F)cc3)ccc2O1 do in these assays?
CFTR F508del cor: -3; FGF22 binding-1: 1

Results for CC=Cc1ccc2n(c1=O)C[C@H]1[C@H](CO)[C@@H](C(=O)N3CCc4ccccc4C3)[C@@H]2N1Cc1ccccc1 (mixture of isomers) ?
CFTR F508del cor: 0; FGF22 binding-1: 0

How did CN(C)C(=O)C[C@@H]1CC[C@@H]2[C@@H](COc3ccc(NC(=O)NCc4ccccc4)cc3C(=O)N2C)O1 do in these assays?
CFTR F508del cor: 1; FGF22 binding-1: 0
